Laboratory results: PubChem BioAssay (Tox21)
“And” between values parts separate entries of the source, which are not always exact repeats. Equal entries are not always repeated. Records with an inconclusive call do not appear. Entries that show only a call come without a potency. The source holds several records for some structures; these can differ, active in one and inactive in another. The source made the active and inactive calls. Unless noted, the call rests on the fitted dose curve; in most records, active means well fitted curve in the direction sought with a large enough effect in the repeat runs; inconclusive means weak or mixed curves; inactive means no such curve, though single readings can be large; an effect the other way counts as inactive or inconclusive.

Tests used:
[1] = qHTS assay to identify small molecule agonists of the hypoxia (HIF-1) signaling pathway - cell viability counter screen (AID 1224844; calls by dose curve; further: nearly all actives have a fitted effect of over 50% in size; further: potency means the concentration at half of the fitted maximal effect)
Summary of the method: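 HRE-bla ME-180 cells in medium with 0.5% dialyzed FBS were preincubated 5 hrs at 37C, exposed to compounds for 17 hrs, then viability was read as CellTiter-Glo luminescence after 30 min at room temperature, in the reporter wells.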

[2] = qHTS assay to identify small molecule agonists of the hypoxia (HIF-1) signaling pathway (AID 1224846; active means well fitted activation curve with a large enough effect in the signal ratio in the repeat runs, not every such curve was filed as active; the % refers to the signal ratio)
Summary of the method: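 HRE-bla ME-180 cells (beta-lactamase reporter under hypoxia response element) were plated at 2,000 cells/well in medium with 0.5% dialyzed FBS, rested 5 hrs, then given compounds in DMSO for 17 hrs at 37C, 5% CO2. Reporter induction was read with CCF4-AM FRET substrate.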

[3] = qHTS assay to identify small molecule agonists of H2AX - cell viability counter screen (AID 1224847; calls by dose curve; further: nearly all actives have a fitted effect of over 30% in size; further: potency means the concentration at half of the fitted maximal effect)
Summary of the method: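 Wild-type CHO-K1 cells (10% FBS medium) were plated overnight at 37C, exposed to compounds at 15 concentrations for 3 hr at 37C (0.76% DMSO final), and viability was read as CellTiter-Glo luminescence after 30 min at room temperature.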

[4] = qHTS assay to identify small molecule agonists of the estrogen related receptor (ERR) signaling pathway from Tox21 library (AID 1224849; calls by dose curve; further: nearly all actives have a fitted effect of over 15% in size); details: ERR reporter cell line, ONE-Glo luciferase, 18 h
Summary of the method: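 ERR reporter cell line (NTP) seeded, rested 6 h at 37 C/5% CO2, then pinned with Tox21 compounds in DMSO. After 18 h at 37 C, ONE-Glo luciferase luminescence was read following 30 min at room temperature.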

[5] = qHTS RealTime-Glo MT Cell Viability Assay in HepG2 cells - 24 hour (AID 1224867); further: nearly all actives have a fitted effect of over 50% in size; further: potency means the concentration at half of the fitted maximal effect
Summary of the method: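 HepG2 cells were seeded at 600 cells/well together with NanoLuc luciferase and a cell-permeant prosubstrate, preincubated 5 h at 37 C/5% CO2, then pin-dosed with compounds in DMSO. Nonlytic luminescence from viable cells was read at each time point.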

[6] = A CellTox Green Cytotoxicity Assay to monitor cytotoxicity in HEK293 cells - 0 hour (AID 1224869); further: nearly all actives have a fitted effect of over 50% in size; further: potency means the concentration at half of the fitted maximal effect
Summary of the method: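 HEK293 cells premixed with CellTox Green dye were seeded at 600 cells/well and left 5 h at 37 C/5% CO2 before pin transfer of 23 nL compound in DMSO. Fluorescence from dye bound to dead-cell DNA was read during 40 h treatment.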

[7] = qHTS RealTime-Glo MT Cell Viability Assay in HepG2 cells - 40 hour (AID 1224870); further: nearly all actives have a fitted effect of over 50% in size; further: potency means the concentration at half of the fitted maximal effect
Summary of the method: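 HepG2 cells mixed with RealTime-Glo MT reagents (NanoLuc plus cell-permeant prosubstrate) were seeded at 600 cells/well, incubated 5 h at 37 C/5% CO2, then pinned with compounds in DMSO; nonlytic luminescence tracked viability during 40 h treatment.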

[8] = qHTS assay to identify small molecule agonists of H2AX (AID 1224845; active means well fitted activation curve with a large enough effect in the signal ratio in the repeat runs, not every such curve was filed as active; the % refers to the signal ratio; further: potency means the concentration at half of the fitted maximal effect)
Summary of the method: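 Wild-type CHO-K1 cells plated overnight, then exposed 3 hr at 37C to compounds at 15 concentrations (0.76% DMSO). Lysed, then HTRF anti-pH2AX(S139)-cryptate/anti-H2AX-d2 detection after 24 hr at room temperature; emissions 665 and 620 nm.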

[9] = qHTS RealTime-Glo MT Cell Viability Assay in HEK293 cells - 32 hour (AID 1224868); further: nearly all actives have a fitted effect of over 50% in size; further: potency means the concentration at half of the fitted maximal effect
Summary of the method: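 HEK293 cells were seeded at 600 cells/well together with NanoLuc luciferase and cell-permeant prosubstrate, preincubated 5 h at 37 C/5% CO2, then given compound in DMSO by pintool. Luminescence from viable-cell prosubstrate reduction was read repeatedly over 40 h.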

[10] = qHTS assay to identify small molecule antagonists of the estrogen related receptor (ERR) signaling pathway from Tox21 library (AID 1224848); further: nearly all actives have a fitted effect of over 50% in size; further: potency means the concentration at half of the fitted maximal effect
Summary of the method: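 Screening used an ERR reporter line supplied by NTP, exposed for 18 h at 37 C to library compounds delivered in DMSO. Signal was luciferase luminescence developed with ONE-Glo at room temperature for 30 min.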

[11] = at 92.4 µM (top of the series) unless noted

| Compound | Potency [1] | outcome [2] | Potency [3] | activity change, positive = activation [4, 11] | Potency [5] | Potency [6] | Potency [7] | Potency [8] | Potency [9] | Potency [10] | cytotoxicity [6] | activity change, positive = activation ([4]; at 42.5 µM (top of the series)) | activity change, positive = activation ([4]; at 92.4 µM (top of the series)) |
| --- | --- | --- | --- | --- | --- | --- | --- | --- | --- | --- | --- | --- | --- |
| O=C(CBr)c1ccc(O)cc1 | inactive | inactive | inactive | -26% (inactive) | inactive | inactive | inactive |  |  |  |  |  |  |
| CC(O)C#N (stereo not drawn) | inactive |  |  |  | inactive | inactive |  | inactive | inactive |  |  |  |  |
| [Cd+2].[Cl-].[Cl-] | 55.4 µM (active) |  |  |  |  | inactive | inactive | 50.9 µM (active) and 56.6 µM (active) |  |  |  |  |  |
| Cc1ccc(OP(=O)(Oc2ccccc2)Oc2ccccc2)cc1 | inactive |  |  | -20.3% (inactive) | inactive | inactive | inactive | inactive | inactive |  |  |  |  |
| Cc1c(Cl)c(=O)oc2cc(OP(=O)(OCCCl)OCCCl)ccc12 | inactive | inactive |  |  | inactive | inactive | inactive |  |  |  |  |  |  |
| Oc1ccc2ccc3cccc4ccc1c2c34 | inactive | inactive |  |  |  | inactive |  |  | 15.5 µM (active) |  |  |  |  |
| CC(Cl)CN(C)C (stereo not drawn) |  | inactive | inactive |  | inactive | inactive | inactive | inactive |  |  |  |  |  |
| [Cl][Sn]([c]1ccccc1)([c]1ccccc1)[c]1ccccc1 |  |  | 1.52 µM (active) | -65.5% [at 19 µM] (inactive) | 2.61 µM (active) |  | 2.61 µM (active) | 677 nM (active) | 0.262 µM (active) | 0.58 µM (active) | -13.5% [at 15.8 µM] (inactive) |  |  |
| FC(F)(F)c1cccc(C2=CCN(CCc3ccc4ccccc4c3)CC2)c1 |  | inactive |  | -0.643% [at 42.5 µM] (inactive) | inactive | inactive | inactive | inactive | inactive | inactive |  |  |  |
| CC(=O)/C=C/c1ccc2c(c1)OCO2 | inactive |  |  | -46.7% (inactive) | inactive | inactive | inactive |  |  | 43.5 µM (active) |  |  |  |
| ClC1=C(Cl)[C@]2(Cl)[C@@H]3[C@@H](Cl)[C@@H](Cl)C[C@@H]3[C@@]1(Cl)C2(Cl)Cl |  | inactive | inactive | 0.0857% (inactive) | inactive | inactive | inactive | inactive | inactive | inactive |  |  |  |
| Cn1cc(C2=C(c3cn(C4CCN(Cc5ccccn5)CC4)c4ccccc34)C(=O)NC2=O)c2ccccc21 |  | inactive | inactive | -11.8% [at 42.5 µM] (inactive) |  | inactive |  | inactive |  |  |  |  |  |
| O=c1[nH]c2ccccc2n1CCCN1CCC(n2c(=O)[nH]c3cc(Cl)ccc32)CC1 | inactive |  |  |  | inactive | inactive | inactive |  | 10.7 µM (active) |  |  |  |  |
| CC(C)(C)C(O)C(Oc1ccc(-c2ccccc2)cc1)n1cncn1 (stereo not drawn) | 54.9 µM (active) |  |  | -60.3% (inactive) | inactive | inactive | inactive |  | 24.5 µM (active) | 27.3 µM (active) |  |  |  |
| ClC1=C(Cl)[C@]2(Cl)[C@@H]3[C@@H]4C[C@@H]([C@H]5O[C@@H]45)[C@@H]3[C@@]1(Cl)C2(Cl)Cl |  |  | 50.5 µM (active) | -52.1% (inactive) | 43.6 µM (active) | 43.6 µM (active) |  | 17900 nM (active) | 21.9 µM (active) | 43.3 µM (active) |  |  |  |
| O=c1[nH]c2ccccc2n1C1CCN(CCCC(c2ccc(F)cc2)c2ccc(F)cc2)CC1 |  |  | 45 µM (active) |  | 43.6 µM (active) and inactive | inactive | 30.9 µM (active) and inactive | inactive | 17.4 µM (active) and 16.9 µM (active) | 10.9 µM (active) and 13.3 µM (active) |  | -52.6% (inactive) | -79.9% (inactive) |
| CN(C)C1CSSSC1 |  | inactive | inactive | -13.3% (inactive) | inactive | inactive | inactive | inactive |  | inactive |  |  |  |
| Cc1cc(C(F)(C(F)(F)F)C(F)(F)F)ccc1NC(=O)c1cccc(I)c1C(=O)NC(C)(C)CS(C)(=O)=O |  | inactive | inactive | -22.4% [at 42.5 µM] (inactive) | inactive | inactive | inactive | inactive |  |  |  |  |  |
| OC(c1ccc(Cl)cc1)(c1ccc(Cl)cc1)C(Cl)(Cl)Cl | 21.9 µM (active) |  |  |  | inactive | inactive | inactive |  |  | inactive |  |  |  |
| CCOP(=S)(OCC)SCS(=O)(=O)C(C)(C)C | inactive |  |  |  | inactive | inactive | inactive |  | inactive |  |  |  |  |
| CCCCCCCCCCCCBr |  | inactive | inactive |  | inactive | inactive | inactive | inactive | inactive |  |  |  |  |
| CC(C)(COCC1CO1)COCC1CO1 (stereo not drawn) |  | inactive | inactive | -8.81% (inactive) | inactive | inactive | inactive | inactive |  | inactive |  |  |  |
| CCSC(C)CC1CC(=O)C(/C(CC)=N/OC/C=C/Cl)=C(O)C1 (stereo not drawn) |  | inactive |  | -10.8% [at 42.5 µM] (inactive) | inactive | inactive | inactive | inactive | inactive | inactive |  |  |  |
| CCc1nn(C)c(C(=O)NCc2ccc(C(C)(C)C)cc2)c1Cl |  |  | 56.6 µM (active) | -58.3% (inactive) | inactive | inactive | inactive | inactive | 0.0347 µM (active) | 0.0486 µM (active) |  |  |  |
